According to PubChem BioAssay AID624298 (National Center for Advancing Translational Sciences (NCATS), 2012):
Inconclusive results are not listed. Active and inactive are the calls of the source. Calls follow the shape of the dose curve; as a rule, active = well fitted activation curve with a large enough effect; inconclusive = small, poorly fitted or top-dose-only effect; inactive = no such curve, though single readings can be large or run the other way.

experiment: Activators of T cell receptors: Hit Validation; conditions: primary human leukocytes, cytokine release by HTRF, 48 h, TCR-stimulated with anti-CD3 beads; series mostly up to 46.1 µM; activation: at the top concentration; also: 0% is about no effect
How it was run: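 Readout is IL-2 secretion by HTRF, measured after 48 hr in which primary human leukocytes received compound together with a-CD3 beads as the only TCR stimulus.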

activation, inactive:
Cc1ccc(NC2=CC(=O)C(=O)c3ccccc32)c(C)c1 10.8%
COc1cc(C(=O)Nc2ccn(C)n2)ccc1OC(F)F 6.29%
CC1CCCN(S(=O)(=O)c2ccc(NC(=O)C3CCN(C(=O)C(C)(C)C)CC3)cc2)C1 (stereo not given) 4.16%
COc1cc2c(cc1O)CCN(C(=O)CSc1nncn1C)[C@@H]2C 5.94%
COc1ccc(CN2CCN(C(=O)c3cc(C4CC4)nn3-c3ccccc3)CC2)cc1F 3.73%
O=C1C=C(NCCc2ccccc2)C2(CCCCC2)O1 7.06%
COc1ccc(-n2c(=O)[nH]cc(C(=O)Nc3ccc4c(c3)OCO4)c2=O)cc1OC -5.9%
CC(c1nnc(SCC(=O)c2c(N)n(C3CC3)c(=O)[nH]c2=O)n1-c1ccc(F)cc1)N(C)C (stereo not given) 1.48%
CCOC(=O)C1CCN(C(=O)c2cccc(S(=O)(=O)N3CCc4ccccc43)c2)CC1 4.53%
Cc1ccc(NS(=O)(=O)c2ccc(C)c(C(=O)NCC(c3ccccc3)N(C)C)c2)cc1 (stereo not given) 6.06%
O=C(CCCN=C1NS(=O)(=O)c2ccccc21)Nc1ccc(Cl)cc1 5.26%
O=C(CCOc1ccccc1)Nc1ccc(S(=O)(=O)Nc2ncccn2)cc1 -10.8%
O=C(O)c1ccc(NC(=O)C(c2ccccc2)c2ccccc2)cc1 9.22%
CC(C)N1C(=O)C(=O)N(CC(=O)N2CCc3ccccc32)C1=O 9.24%
COc1ccc(C(=O)Nc2cccc(NC(C)=O)c2)cc1OC -37.1%
N#Cc1ccccc1Sc1ccccc1C(=O)OCC(=O)NC12CC3CC(CC(C3)C1)C2 5.04%
COc1ccc(CNC(=O)C[C@H]2C[C@H](C(=O)N3CCCCC3)[C@@]3(C)c4[nH]c5cc(-c6ccco6)ccc5c4CCN3C2=O)cc1OC 8.64%
CCN(CC)CC(=O)c1c(N)n(Cc2ccccc2)c(=O)n(C)c1=O 5.63%
Nn1c(SCc2ccccc2F)nnc1-c1ccccn1 6.47%
Cc1nn(Cc2ccccc2)c(C)c1C(=O)N1CCN(S(=O)(=O)/C=C/c2ccccc2)CC1 9.83%
CC1(NC(=O)CCNC(=O)c2ccc(C(C)(C)C)cc2)CCS(=O)(=O)C1 (stereo not given) 6.9%
Cc1ccc(C(CC(=O)O)Nc2nc(N3CCOCC3)nc(N3CCOCC3)n2)cc1 (stereo not given) 9.58%
CCOc1ccc(-c2nnc(-c3snc(-c4ccc(F)cc4)c3N=CN(C)C)o2)cc1 -8.31%
O=C(NCCCNCc1ccccc1)/C(=N\O)c1ccccc1 6.08%
COc1ccc(Cl)cc1NC(=O)CN(C)C(=O)c1cn2ccccc2n1 -2.38%
CC(=O)Nc1nnc(S(N)(=O)=O)s1 0.127%
CN(CC(=O)NCC(=O)Nc1ccc(F)cc1)C1CCS(=O)(=O)C1 (stereo not given) 4.94%
CC(=O)Nc1ccc(C(=O)OCC(=O)N(c2ccccc2)C2CCS(=O)(=O)C2)cc1 (stereo not given) 4%
COc1ccc(NC(=O)C2CC(=O)N(Cc3ccco3)C2)cc1Cl (stereo not given) 0.922%
CCOc1cc(/C=N/NC(=S)Nc2ccccc2C(F)(F)F)ccc1OCC(=O)N1CCOCC1 5.35%
